Assay outcomes from PubChem.
Compounds with a hit are over-represented: about 12% of the library has one in this group of screens.
BAZ2B inh = BAZ2B (human) inhibition | Q9UIF8 | 360,000 compounds, 4.4% hits | Potency, µM (doses to about 114 µM), for the others: top-dose activity change, negative = inhibition, most hits filed as inhibitors | AlphaScreen BAZ2B-H3K14Ac peptide displacement; note: % is set by controls: 0 for no effect and ±100 for the full control effect; nearly all actives have a fitted effect of over 60% in size
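Compounds, titrated to a top concentration of 110 uM, were incubated 30 min at room temperature with preformed BAZ2B/acetyl-K14 H3 peptide complex (50 nM each). Proximity signal was measured by AlphaScreen after 20 min with beads.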
G9a block = G9a (human) methyltransferase inhibition; 350,000 compounds, 8.8% hits; G9a H3K9 monomethylation, AlphaScreen, 2 h; Potency, µM (top dose mostly 102 µM), for the others: top-dose activity, negative = inhibition, hits mostly inhibitors; Q96KQ7; note: % is set by controls: 0 for no effect and ±100 for the full control effect; nearly all actives have a fitted effect of over 75% in size
Target sequence (Q96KQ7 913-1193 limits assumed): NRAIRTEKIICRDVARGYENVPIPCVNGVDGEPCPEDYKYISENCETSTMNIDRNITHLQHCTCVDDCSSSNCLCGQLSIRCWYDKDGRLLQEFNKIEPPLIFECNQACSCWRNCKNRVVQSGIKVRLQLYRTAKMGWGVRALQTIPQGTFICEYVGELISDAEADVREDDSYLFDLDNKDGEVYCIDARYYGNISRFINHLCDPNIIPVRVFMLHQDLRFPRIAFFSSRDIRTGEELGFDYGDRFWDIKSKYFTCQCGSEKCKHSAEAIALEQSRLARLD
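Signal arises when biotinylated H3K9 peptide, once monomethylated, bridges streptavidin donor and antibody-captured acceptor beads. Enzyme at 20 nM was preincubated 15 min with test compounds; peptide 500 nM and SAM 20 uM then reacted for 2 h.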
Sfp PPTase inh = Sfp phosphopantetheinyl transferase inhibition; Q9F4F7; Biochemical Sfp PPTase activity, qHTS; Potency, µM, for inactives: largest response in the series, negative = inhibition, usual class: inhibitors; 310,000 compounds, 3.5% hits; AID 1490;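 note: the enzyme is Sfp with the accession as filed and its product quenches rhodamine fluorescence; 0% = enzyme reaction without inhibitor and -100% = no enzyme wells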
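Reaction rates are the 30-min fluorescence difference (ex 525, em 598 nm) in wells containing 15 nM Sfp, 5 uM rhodamine-CoA and 12.5 uM BHQ-2-YbbR at pH 7.6 with 10 mM MgCl2.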
JMJD2A Tudor inh = inhibitors of human JMJD2A Tudor domain. 390,000 compounds, 4.4% hits. Potency, µM (series often up to 114 µM), for the others: top-dose activity change, negative = inhibition, most hits filed as inhibitors. AlphaScreen JMJD2A-Tudor / H3K4me3 peptide binding. O75164; note: % is set by controls: 0 for no effect and ±100 for the full control effect; nearly all actives have a fitted effect of over 50% in size
TDP1 block = blocks human tyrosyl-DNA phosphodiesterase 1; Q9NUW8; recombinant TDP1, AlphaScreen DNA substrate cleavage; Potency, µM (highest dose often 130 µM), inactives show at the top dose activity change, negative = inhibition, hits mostly inhibitors; 350,000 compounds, 0.28% hits; note: % is set by controls: 0 for no effect and ±100 for the full control effect; nearly all actives have a fitted effect of over 40% in size
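Steps: enzyme plus compound, 15 min RT; add biotin/phosphotyrosine-FITC oligonucleotide (15 nM final), react 5 min; add donor/acceptor beads (10 ug/ml final), 10 min; read AlphaScreen. Tdp1 at 1 nM final.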
HP1b chromo inh = blocks HP1-beta chromodomain binding to methylated histone tails. AlphaScreen HP1-beta / biotin-H3K9me3 peptide binding. Potency, µM (top dose mostly 114 µM), for inactives: at the highest dose activity change, negative = inhibition, hits mostly inhibitors. 390,000 compounds, 0.56% hits. AID 540317; note: nearly all actives have a fitted effect of over 70% in size
Target sequence (P83916 whole entry, looked up): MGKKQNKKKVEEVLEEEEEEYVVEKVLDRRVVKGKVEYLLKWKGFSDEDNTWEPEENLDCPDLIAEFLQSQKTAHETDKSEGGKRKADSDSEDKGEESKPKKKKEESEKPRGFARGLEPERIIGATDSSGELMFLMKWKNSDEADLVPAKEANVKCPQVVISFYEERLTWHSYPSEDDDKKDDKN
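AlphaScreen: HP1-beta (50 nM) preformed 30 min with biotin-H3(1-18)K9me3 peptide (50 nM) in PBS pH 7.4, 0.01% Tween-20. Compound added for 30 min at RT, then streptavidin donor/nickel chelate acceptor beads (10 ug/mL) for 30 min.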
An asterisk follows results filed as active; ? = inconclusive; nt = no result shown; [ ] = another dose, or the depositor's remark. Calls come from the whole dose curve; as a rule, active = well fitted curve in the direction sought with a large enough effect; inconclusive = small, poorly fitted or top-dose-only effect, or another doubt; inactive = no such curve, though single readings can be large; an effect the other way counts as inactive or inconclusive. Potency is the fitted concentration of half-maximal effect.

SMILES | BAZ2B inh | G9a block | Sfp PPTase inh | JMJD2A Tudor inh | TDP1 block | HP1b chromo inh
C=CC1=C(C(=O)O)N2C(=O)C(NC(=O)Cc3ccccc3)C2SC1 (centres undefined) | ? | ? | ? | 40µM* | nt | 79µM*
O=C(CSc1nnc2ccc(-c3ccco3)nn12)Nc1ccccc1F | ? | 14µM* | nt | -18% | nt | 73%
CC(=C\c1ccccc1)/C=C1/SC(=S)N(C(C(=O)O)C(C)C)C1=O (centres undefined) | 71µM* | 35µM* | -6% | ? | 8% | ?
Cc1cc(C)nc(-n2nc(C)cc2NC(=O)c2cccc(S(=O)(=O)N3CCCCC3)c2)n1 | -3% | 8.9µM* | 4% | nt | 0% | nt
Nc1c(N=Nc2cccc(Cl)c2)c(=O)[nH]n1-c1ccccc1 | -5%[57.1 µM] | -26% | 13% | -22% | 9% | 3%
N#Cc1ccc(CSc2nnc(-c3ccccc3)n2Cc2ccco2)cc1 | -35% | nt | -2% | -22% | 5% | -2%
COc1ccc(N=C2NC(=O)/C(=C/c3ccc(O)c(OC)c3)S2)cc1 | ? | ? | 11% | -35% | 2% | -13%
CCOC(=O)Cc1ccc(NC(=O)N2CCSc3ccccc32)cc1 | -2% | 5%[59 µM] | nt | -11% | -2% | 20%
Cc1ccccc1N1C(S)=C(C#N)C(=O)NC12CCCCC2 | 4% | 35µM* | 14µM* | -21% | 0% | 24%
Oc1ccc(N=Nc2ccc3ccccc3c2)cc1 | 32µM* | -3%[0.501 µM] | -8% | 45µM* | nt | ?
Cc1cc(C)c2c(=O)n(CC(=O)NCCCN3CCN(c4ccccc4F)CC3)sc2n1 | ? | 1.1µM* | 4.5µM* | 1µM* | 14% | 2.5µM*
Brc1ccc(-c2nc3ccccn3c2Nc2ccc3c(c2)OCCO3)o1 | nt | ? | nt | -18% | 7% | 9%
Cc1cc(=O)[nH]c(SCC(=O)Nc2ccccc2C#N)c1C#N | -24% | ? | 32µM* | -24% | -12% | 12%
O=C(COC(=O)CC1SC(N2CCCC2)=NC1=O)Nc1ccc(Br)cc1 (centres undefined) | -13% | ? | nt | -7% | -10% | 25%
COc1cc(Br)c(CN2C(=O)NC3(CCCCCC3)C2=O)cc1OC | -7% | 45µM* | 9% | -1% | 17% | 11%
CCCC(=O)N(Cc1cc(=O)[nH]c2ccccc12)c1cccc(C)c1 | -5% | 28µM* | -15% | ? | nt | -10%
O=C(COc1ccccc1)Nc1ccc(S(=O)(=O)N2CCCC2)cc1 | 0% | 50µM* | -3% | -1% | 4% | 32%
Clc1ccc(-c2nc3nc4ccccc4nc3n2Cc2ccco2)cc1 | -24% | -40%[59 µM] | 7.1µM* | -14% | -5% | 67%
O=C(c1ccc(-n2c(SCc3cccc(F)c3)nc3ccccc3c2=O)cc1)N1CCOCC1 | -32% | -9%[59 µM] | -15% | 40µM* | 5% | 17%
COc1cc2c(cc1OC)/C(=C/C(=O)c1ccc(C)cc1)NCC2 | ? | 50µM* | -14% | ? | nt | -12%
Cc1cc(C)c(NS(=O)(=O)c2ccc(-c3cnc(C4CC4)o3)cc2)c(C)c1 | ? | ? | nt | -33% | 1% | -1%
CCn1c(C)c(C)c2cc(C(=O)NCCc3cc(OC)c(OC)c(OC)c3)ccc21 | 45µM* | ? | nt | ? | 5% | -12%
CC1(C)CC(=O)C(N=Nc2ccc(Cl)cc2)=C(O)C1 | 2% | 6% | -6% | -5% | 3% | 23%
COc1cc2c(cc1OC)CN(C(C)C(=O)N1CCc3ccccc31)CC2 (centres undefined) | 56µM* | ? | ? | -16% | 3% | 6%
CCN(CC)S(=O)(=O)c1nnc(NC(=O)COc2ccc(C)cc2)s1 | ? | -10%[59 µM] | nt | -26% | 3% | 17%
COc1cc(CNC(=O)c2ccc3c(c2)N(C)C(=O)C2CCCCN32)cc(OC)c1OC (centres undefined) | -16% | 0%[59 µM] | nt | -23% | 4% | 15%[57 µM]
NCCC(=O)NCCc1cnc[nH]1 | 5% | -1%[59 µM] | -4% | ? | 9%[56.1 µM] | 18%
Cc1cccnc1NC(=S)NC(=O)/C=C/c1ccco1 | -21% | 32µM* | -10% | -10% | nt | 29%
